# Assay results taken from PubChem BioAssay (EPA / NIEHS).
# The source made the active and inactive calls. The calls were made as follows: active = hit-call score of the fitted dose curve at least 0.9, where 1 is the maximum; inactive = score below 0.9.
# Experiment: ATG_CMV_CIS: Attagene CIS-FACTORIAL HepG2 Assay for human CMV (Internal Marker) (AID 2282928);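 also: endpoint acts as a background internal control marker rather than a target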
# Conditions: HepG2 CMV promoter reporter, transcription factor profiling; actives raise or lower the signal
# Method in brief: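 HepG2 cells transiently transfected with multiple cis-regulated reporter units; 24 h compound exposure. Reporter mRNA quantified by RT-PCR, 6-FAM primer-extension labeling, HpaI digestion and capillary electrophoresis; bidirectional fitting against DMSO baseline.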
SMILES,outcome,AC50
C[C@]12CC[C@@H](O)C[C@@H]1CC[C@@H]1[C@@H]2CC[C@]2(C)C(=O)CC[C@@H]12,inactive,
CNC(=O)CSP(=O)(OC)OC,inactive,
O=c1nc(O)n(Cl)c(=O)n1Cl,inactive,
CC(C)CC(C)(c1ccc(O)cc1)c1ccc(O)cc1,inactive,
CN(C)[C@@H]1C(=O)C(C(N)=O)=C(O)[C@@]2(O)C(=O)C3=C(O)c4c(O)ccc(Cl)c4[C@@](C)(O)[C@H]3C[C@@H]12,,25.9 µM (active)
N#Cc1ccc(Cl)cc1,inactive,
N#CCC#N,inactive,
CC(C)[C@H](C(=O)OC(C#N)c1cccc(Oc2ccccc2)c1)c1ccc(OC(F)F)cc1 (some centres undefined),inactive,
c1ccc2c(c1)Oc1ccccc1O2,inactive,
BrCCCCBr,inactive,
CCOP(=S)(OCC)SCSc1cc(Cl)ccc1Cl,inactive,
COC(F)(C(F)(F)C(F)(F)F)C(F)(C(F)(F)F)C(F)(F)F (centres undefined),inactive,
BrCc1ccc(Br)cc1,inactive,
CN(N=O)c1ccc([N+](=O)[O-])cc1,inactive,
Fc1cccc(Cl)c1CCl,inactive,
O=S1(=O)OC(c2cc(Br)c(O)c(Br)c2)(c2cc(Br)c(O)c(Br)c2)c2ccccc21,inactive,
Brc1ccc(Br)cc1,inactive,
C[N+](C)(C)Cc1ccccc1,inactive,
CCOP(=S)(OCC)OP(=S)(OCC)OCC,inactive,
O=C(N[C@H]1CN2CCC1CC2)c1ccc2c(c1)OCCO2,inactive,

SMILES,outcome,AC50
CC1(C)COP(Oc2ccccc2)OC1,inactive,
O=[N+]([O-])c1ccc(Nc2ccccc2)cc1,inactive,
O=S(=O)(F)C(F)(F)C(F)(F)C(F)(F)C(F)(F)F,inactive,
Nc1ncn[nH]1,inactive,
CCC[CH2][Sn]([CH2]CCC)([CH2]CCC)[CH2]CCC,inactive,
CCOP(=S)(OCC)O/N=C(\C#N)c1ccccc1,inactive,
Clc1cc(C(Cl)(Cl)Cl)cnc1Cl,inactive,
COC(=O)Nc1cccc(OC(=O)Nc2cccc(C)c2)c1,inactive,
Brc1ccc(Oc2c(Br)cc(Br)cc2Br)c(Br)c1,inactive,
CCOP(=O)(OCC)SCCSCC,inactive,
N#CS,inactive,
Cc1cc(-c2cc(C)c(N)c(C)c2)cc(C)c1N,,37.8 µM (active)
O=c1oc2ccccc2c(O)c1C(CC(O)c1ccc(-c2ccc(Br)cc2)cc1)c1ccccc1 (centres undefined),inactive,
Cc1ccc2nc3sc(=O)sc3nc2c1,inactive,
CC[N+](CC)(CC)CC,inactive,
CC(C)(c1ccccc1)c1cc(-n2nc3ccccc3n2)c(O)c(C(C)(C)c2ccccc2)c1,inactive,
Cc1cc(C(F)(C(F)(F)F)C(F)(F)F)ccc1NC(=O)c1cccc(I)c1C(=O)NC(C)(C)CS(C)(=O)=O,inactive,
N#CCCC(Br)(C#N)CBr (centres undefined),,62.1 µM (active)
COc1ccc(N)cc1,inactive,
